Source: PubChem BioAssay
Pf apPOL block: Pf-apPOL DNA polymerase inhibition; Recombinant Pf-apPOL, molecular beacon fluorescence, 1.5 h; hit rate 0.25% among 210,000; inhibition, % at 10 µM
mHTT-CaM PPI inh: inhibitors of human mutant huntingtin-calmodulin interaction. P42858. AlphaScreen His-mHTT/GST-CaM binding, luminescence. inhibition, % at 15 µM. hit rate 3.6% among 190,000. AID 1671202;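 note: 0% = both proteins with DMSO and 100% = one protein alone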
Target sequence (P42858 whole entry, looked up, stated change not applied): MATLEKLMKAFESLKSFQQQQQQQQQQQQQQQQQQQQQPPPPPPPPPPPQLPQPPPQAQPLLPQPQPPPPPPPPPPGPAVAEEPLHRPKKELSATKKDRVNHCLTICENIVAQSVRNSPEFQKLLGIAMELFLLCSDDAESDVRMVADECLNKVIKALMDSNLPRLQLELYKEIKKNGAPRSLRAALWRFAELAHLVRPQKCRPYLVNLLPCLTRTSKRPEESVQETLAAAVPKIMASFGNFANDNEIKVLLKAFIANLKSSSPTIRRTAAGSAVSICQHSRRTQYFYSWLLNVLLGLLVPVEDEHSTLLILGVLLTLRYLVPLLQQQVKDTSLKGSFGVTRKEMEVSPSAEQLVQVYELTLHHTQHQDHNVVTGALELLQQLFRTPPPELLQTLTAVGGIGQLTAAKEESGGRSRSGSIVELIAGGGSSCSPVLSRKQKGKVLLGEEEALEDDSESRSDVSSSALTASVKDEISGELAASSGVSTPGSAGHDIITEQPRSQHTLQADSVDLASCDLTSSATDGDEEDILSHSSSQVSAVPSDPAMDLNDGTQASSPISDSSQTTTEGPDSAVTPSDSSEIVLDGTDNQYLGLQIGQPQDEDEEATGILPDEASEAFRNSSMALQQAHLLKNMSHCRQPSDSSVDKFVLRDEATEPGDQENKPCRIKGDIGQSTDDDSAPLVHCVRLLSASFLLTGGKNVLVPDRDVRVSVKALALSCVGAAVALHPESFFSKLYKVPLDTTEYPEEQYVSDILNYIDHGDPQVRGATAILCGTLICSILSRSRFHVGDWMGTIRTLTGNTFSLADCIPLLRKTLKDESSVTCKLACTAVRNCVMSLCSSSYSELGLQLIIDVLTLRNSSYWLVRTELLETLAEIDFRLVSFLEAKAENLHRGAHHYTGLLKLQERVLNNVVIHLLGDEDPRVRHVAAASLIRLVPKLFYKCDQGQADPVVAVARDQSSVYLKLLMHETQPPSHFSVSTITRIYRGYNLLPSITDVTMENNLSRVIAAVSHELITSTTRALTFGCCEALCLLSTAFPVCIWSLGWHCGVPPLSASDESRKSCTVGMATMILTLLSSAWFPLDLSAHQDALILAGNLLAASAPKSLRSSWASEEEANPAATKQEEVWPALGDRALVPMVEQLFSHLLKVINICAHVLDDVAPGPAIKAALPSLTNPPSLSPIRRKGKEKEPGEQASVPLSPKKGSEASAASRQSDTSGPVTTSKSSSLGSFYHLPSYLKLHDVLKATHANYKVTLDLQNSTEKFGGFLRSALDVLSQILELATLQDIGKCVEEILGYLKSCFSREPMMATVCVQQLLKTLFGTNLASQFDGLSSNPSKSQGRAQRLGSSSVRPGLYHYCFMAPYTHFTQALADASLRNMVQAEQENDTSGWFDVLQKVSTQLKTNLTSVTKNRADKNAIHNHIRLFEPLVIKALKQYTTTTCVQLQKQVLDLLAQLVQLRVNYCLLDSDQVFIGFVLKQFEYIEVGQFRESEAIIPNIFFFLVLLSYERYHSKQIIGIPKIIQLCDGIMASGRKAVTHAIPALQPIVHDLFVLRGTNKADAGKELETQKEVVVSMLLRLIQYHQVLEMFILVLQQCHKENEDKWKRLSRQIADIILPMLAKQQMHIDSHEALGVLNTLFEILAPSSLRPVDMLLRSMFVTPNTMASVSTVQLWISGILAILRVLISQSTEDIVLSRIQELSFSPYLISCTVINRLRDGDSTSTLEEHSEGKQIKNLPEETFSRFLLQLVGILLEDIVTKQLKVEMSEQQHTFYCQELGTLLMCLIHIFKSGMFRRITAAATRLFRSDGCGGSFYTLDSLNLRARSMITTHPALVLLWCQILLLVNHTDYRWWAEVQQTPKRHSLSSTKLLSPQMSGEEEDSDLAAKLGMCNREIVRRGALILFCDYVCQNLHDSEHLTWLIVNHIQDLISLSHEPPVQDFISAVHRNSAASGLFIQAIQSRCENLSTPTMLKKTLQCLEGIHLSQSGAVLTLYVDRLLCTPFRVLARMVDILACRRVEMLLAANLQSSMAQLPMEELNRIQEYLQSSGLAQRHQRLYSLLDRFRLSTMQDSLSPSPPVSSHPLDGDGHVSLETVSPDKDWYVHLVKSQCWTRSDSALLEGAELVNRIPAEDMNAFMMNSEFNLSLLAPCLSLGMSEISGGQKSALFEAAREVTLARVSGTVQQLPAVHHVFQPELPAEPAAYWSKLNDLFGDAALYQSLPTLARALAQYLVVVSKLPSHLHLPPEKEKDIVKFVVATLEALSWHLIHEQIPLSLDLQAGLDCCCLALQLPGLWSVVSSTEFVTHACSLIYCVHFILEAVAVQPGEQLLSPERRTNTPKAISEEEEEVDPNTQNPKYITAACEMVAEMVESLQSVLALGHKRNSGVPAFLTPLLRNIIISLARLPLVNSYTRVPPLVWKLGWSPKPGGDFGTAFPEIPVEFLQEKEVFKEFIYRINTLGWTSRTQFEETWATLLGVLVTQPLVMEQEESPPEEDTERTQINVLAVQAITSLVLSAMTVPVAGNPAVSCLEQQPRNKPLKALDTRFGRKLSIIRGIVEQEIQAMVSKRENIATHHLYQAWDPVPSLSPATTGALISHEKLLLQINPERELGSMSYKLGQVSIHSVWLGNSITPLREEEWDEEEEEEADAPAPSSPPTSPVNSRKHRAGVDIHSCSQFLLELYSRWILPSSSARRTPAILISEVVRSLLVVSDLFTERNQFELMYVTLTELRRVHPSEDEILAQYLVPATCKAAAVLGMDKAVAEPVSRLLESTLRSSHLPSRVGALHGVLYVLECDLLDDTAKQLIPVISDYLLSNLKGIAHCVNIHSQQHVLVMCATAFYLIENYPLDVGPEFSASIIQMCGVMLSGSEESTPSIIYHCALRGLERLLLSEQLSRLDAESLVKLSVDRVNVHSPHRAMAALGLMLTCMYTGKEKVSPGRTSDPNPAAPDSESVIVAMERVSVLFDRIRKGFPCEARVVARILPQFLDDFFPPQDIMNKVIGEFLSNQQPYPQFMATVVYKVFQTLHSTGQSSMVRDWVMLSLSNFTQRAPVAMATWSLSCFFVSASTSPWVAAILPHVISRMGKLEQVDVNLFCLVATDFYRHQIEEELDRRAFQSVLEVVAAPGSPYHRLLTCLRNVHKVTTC
* = called active by the depositor. This excerpt belongs to a sample that is enriched for hits. Cut-off read from the data, not from the text of the source: active = inhibition above about 50%; inactive = the rest.

`Cc1cccc(-n2cnc3cc(C(=O)NCc4ccco4)ccc32)c1` gave Pf apPOL block 28 and mHTT-CaM PPI inh 8.
For N#CC1=C(N)Oc2cc(O)ccc2C1c1ccc(Br)cc1 (stereo unspecified) the results were Pf apPOL block -13 and mHTT-CaM PPI inh 27.
`O=C(c1cc2ccccc2[nH]1)N1CCCN(c2cc(-c3ccc4c(c3)OCO4)[nH]n2)CC1` gave Pf apPOL block -7 and mHTT-CaM PPI inh 56*.
For Cc1cccnc1NC(=O)c1c(O)c2cccc3c2n(c1=O)CCC3 the results were Pf apPOL block -2 and mHTT-CaM PPI inh 10.
Screening O=C(NCCCN1CCCC1)c1cc2n(n1)CCCN(Cc1ccc(Cl)cc1)C2=O returned Pf apPOL block -5 and mHTT-CaM PPI inh 52*.
Screening COc1ccc(C(=O)N2CCCCCC2)cc1OC returned Pf apPOL block -12 and mHTT-CaM PPI inh -29.
For CCc1onc(C)c1C1CCCN1C(=O)CCc1ccc(OC)cc1 (stereo unspecified) the results were Pf apPOL block 3 and mHTT-CaM PPI inh -4.
`COc1ccc(/C=C2\C(=O)Nc3ccc(Br)cc32)cc1OC` gave Pf apPOL block -3 and mHTT-CaM PPI inh 90*.
Screening O=C(Nc1cccc(N=Cc2cc(Br)ccc2O)c1)c1ccco1 returned Pf apPOL block -8 and mHTT-CaM PPI inh 26.
`OCCNCCOc1ccc(Br)cc1Cl` gave Pf apPOL block -2 and mHTT-CaM PPI inh 100*.
`CCc1nc2c(NC(=O)c3ccc(C(F)(F)F)cc3)cccn2n1` gave Pf apPOL block 0 and mHTT-CaM PPI inh 54*.
Screening O=C(NCCC(c1ccccc1)c1ccccc1)C(=O)Nc1ccncc1 returned Pf apPOL block -3 and mHTT-CaM PPI inh -1.
For CC(C)COc1ccc2c(c1)c1c3n2CCNC3CCC1 (stereo unspecified) the results were mHTT-CaM PPI inh 48.
Screening COc1ccc(-c2nc3s/c(=C\c4cccc(F)c4)c(=O)n3n2)cc1 returned Pf apPOL block 16 and mHTT-CaM PPI inh -5.
For C=CCc1ccccc1OCC(O)CN1CCN(c2ccccc2)CC1 (stereo unspecified) the results were Pf apPOL block -1 and mHTT-CaM PPI inh 74*.
Screening COc1ccc(C2Oc3c(OC)cccc3C3CC(c4ccc(C)o4)=NN32)cc1OC (stereo unspecified) returned Pf apPOL block -22 and mHTT-CaM PPI inh 51*.
Screening Cc1c(NC(=O)c2cc3cc([N+](=O)[O-])ccc3oc2=O)cccc1C(=O)O returned Pf apPOL block 0 and mHTT-CaM PPI inh -2.
For CC[C@H]1C(c2cccc(Cl)c2)=NN(c2ccccc2)[C@@H]1CO the results were Pf apPOL block 0 and mHTT-CaM PPI inh 75*.
For O=C1Nc2ccccc2Oc2cc([N+](=O)[O-])cc(Oc3ccc(Br)cc3)c21 the results were Pf apPOL block -7 and mHTT-CaM PPI inh 42.
CCC1=NN(C(=O)c2cccc(Cl)c2)C(O)(C(F)(F)F)C1 (stereo unspecified) was read as Pf apPOL block 4 and mHTT-CaM PPI inh -4.
CCOc1ccc(/C=c2\sc3ncnn3c2=O)cc1OCC was read as Pf apPOL block 34 and mHTT-CaM PPI inh -1.
CCN1CCN(CCCNC(=O)c2cc3cn(C(C)C)cc3s2)CC1 was read as Pf apPOL block 0 and mHTT-CaM PPI inh 8.
Screening Cc1ccc(C2=NN(C(=O)CN3CCOCC3)C(c3ccc(F)cc3)C2)cc1 (stereo unspecified) returned Pf apPOL block -6 and mHTT-CaM PPI inh 28.
For Cc1ccc2nc(-c3ccc(C)o3)c(NC(=O)C3CCCCC3)n2c1 the results were Pf apPOL block 3 and mHTT-CaM PPI inh 56*.
Screening O=c1oc2c([N+](=O)[O-])cccc2cc1-c1nc(-c2ccccc2)cs1 returned Pf apPOL block 3 and mHTT-CaM PPI inh -2.
Cc1ccccc1CNC(=O)C1(C)CCCN(S(=O)(=O)c2ccc(F)cc2)C1 (stereo unspecified) was read as Pf apPOL block -1 and mHTT-CaM PPI inh -6.
For CCC(=O)N1CCc2c(c(C(=O)NCc3cccc(C)c3)nn2C)C1 the results were Pf apPOL block 30 and mHTT-CaM PPI inh 26.
Cc1ccc(-c2nnc(N3CCC(C(=O)NCc4cc(F)cc(F)c4)CC3)o2)cc1 was read as Pf apPOL block -6 and mHTT-CaM PPI inh 18.
For Cc1c(CCCN)c2ccccc2n1-c1ccccc1 the results were Pf apPOL block -6 and mHTT-CaM PPI inh 50*.
`COc1cc(C2C3=C(CCCC3=O)Nc3ccc4ncccc4c32)ccc1OCc1ccccc1` (stereo unspecified) gave Pf apPOL block -1 and mHTT-CaM PPI inh 100*.
`COc1ccc(CCNC(=O)Nc2cc(F)c(F)cc2Cl)cc1OC` gave Pf apPOL block -4 and mHTT-CaM PPI inh 0.
For COc1cccc(CC(=O)N2CCC(c3noc(-c4cccc(OC)c4)n3)CC2)c1 the results were Pf apPOL block 5 and mHTT-CaM PPI inh -1.
`NC(=O)c1ccccc1N=Cc1ccc([N+](=O)[O-])o1` gave Pf apPOL block 1 and mHTT-CaM PPI inh 4.
Screening OCCCc1nc2n(n1)C(c1cccc(Cl)c1)C=C(c1ccc(F)cc1)N2 (stereo unspecified) returned Pf apPOL block -6 and mHTT-CaM PPI inh 41.
`Cc1nc2c(C(=O)N3CCCCC3)cnn2c(C)c1Cc1ccc(Cl)cc1` gave Pf apPOL block 2 and mHTT-CaM PPI inh 100*.
Screening O=C(Cc1ccc(F)cc1)NCCOc1ccc(-c2ccc(F)cc2)nn1 returned Pf apPOL block 0 and mHTT-CaM PPI inh 0.
`Cc1ccc(C2CC(c3ccccc3)=Nc3ccccc3S2)cc1` (stereo unspecified) gave Pf apPOL block -7.
`O=c1c2ccccc2nc(/C=C/c2cc(Br)ccc2O)n1CCCO` gave Pf apPOL block 16 and mHTT-CaM PPI inh 76*.
Cc1ccc(C2CC(c3cccc(F)c3)n3nnnc3N2)cc1 (stereo unspecified) was read as Pf apPOL block 6 and mHTT-CaM PPI inh -1.
`CCOc1ccccc1C=C1Oc2cc(OCC(=O)OC)ccc2C1=O` gave Pf apPOL block -4 and mHTT-CaM PPI inh 3.
`COc1ccc(C(O)c2nccn2C)cc1` (stereo unspecified) gave Pf apPOL block 52* and mHTT-CaM PPI inh -5.
Cc1nc2c(C(=O)NCCc3ccccc3)c[nH]n2c(=O)c1Cc1ccc(Cl)cc1 was read as Pf apPOL block -5 and mHTT-CaM PPI inh 68*.
For CCNC(=O)C(C1CCCC1)N1CCN(C(=O)c2ccccc2)CC1 (stereo unspecified) the results were Pf apPOL block 1 and mHTT-CaM PPI inh 3.
For CCS(=O)(=O)c1ccc2oc(=O)c(C=C(O)c3ccc(OC)cc3)nc2c1 the results were Pf apPOL block 1 and mHTT-CaM PPI inh 5.
Cc1cccc(C(=O)N=c2sccn2Cc2ccccc2C(=O)N2CCCC2)c1 was read as Pf apPOL block 0 and mHTT-CaM PPI inh 15.
Cn1ncc(N2CCCC(C(=O)NCc3ccc(F)cc3Cl)C2)cc1=O (stereo unspecified) was read as Pf apPOL block -1 and mHTT-CaM PPI inh -4.
`CCOc1ccc(S(=O)(=O)NC(=O)c2ccccc2)cc1` gave Pf apPOL block 0 and mHTT-CaM PPI inh -14.
Cc1cccc(CNC(=O)c2ccc3c(c2)CC(=O)N3C)c1 was read as Pf apPOL block -3 and mHTT-CaM PPI inh 8.
